Screening results as filed in PubChem BioAssay.
Rows were chosen to be rich in hits. Some 6.2% of all compounds tested hit in one or more screens of this group.
HT1080-NT tox – kills 2HG-producing HT-1080-NT fibrosarcoma cells | HT-1080-NT fibrosarcoma viability, CellTiter-Glo ATP luminescence, 48 h | Potency, µM (titrated, usually from 46.1 µM), for inactives: at the top dose activity, negative = less viability, most hits filed as cytotoxic | 360,000 tested, 1.6% active | AID 686970;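 note: NT is the 2HG producing partner of a matched IDH1 knockdown line; 0% = DMSO-treated cells and -100% = media-only wells without cells; nearly all actives have a fitted effect of over 55% in size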
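A 48-hour cytotoxicity screen used HT-1080-NT cells plated 2 hours before compound delivery. ATP-based CellTiter-Glo luminescence measured viability, normalized to DMSO and no-cell controls.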
HT1080 IDH1KD tx – HT-1080 IDH1 knockdown cell toxicity (counter line). HT-1080 IDH1 knockdown viability, ATP luminescence, 48 h. 360,000 tested, 2% active. Potency, µM (doses to about 46.1 µM), without a hit: top-dose activity, negative = toxicity, hits mostly cytotoxic;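 note: 0% = DMSO wells and -100% = cell-free medium wells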
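Cytotoxicity counter-line: IDH1KD HT-1080, 48 h, CellTiter-Glo. Curves classed by r2, magnitude and activity.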
KB-3-1 tox – KB-3-1 parental cell cytotoxicity | KB-3-1 viability, CellTiter-Glo ATP luminescence, 72 h | Potency, µM (titrated, usually from 46.1 µM), actives largely listed as cytotoxic | 400,000 tested, 1.4% active; note: % is set by controls: 0 for no effect and ±100 for the full control effect; nearly all actives have a fitted effect of over 60% in size
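Parental KB-3-1 viability, qHTS format: 72 h compound exposure, 37 °C; CellTiter-Glo; media-only wells and DMSO plates as controls; concentration-effect fits on corrected data.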
ATXN viability – viability counter-screen for ATXN expression inhibitors; S2 cells (HEK-293 line with an ATXN2-luciferase reporter) viability, CellTiter-Fluor protease fluorescence, 24 h; Potency, µM (top dose mostly 56.7 µM), most hits filed as cytotoxic; 400,000 tested, 0.49% active; AID 651635; note: nearly all actives have a fitted effect of over 40% in size
ATXN2 expr inh – inhibitors of ATXN2 expression; HEK-293 ATXN2-luciferase reporter, luminescence, 24 h; Potency, µM (series often up to 57 µM), for the others: at the top dose activity change, negative = inhibition, actives largely listed as inhibitors; 360,000 tested, 0.72% active; AID 1745845; note: % is set by controls: 0 for no effect and ±100 for the full control effect; nearly all actives have a fitted effect of over 55% in size
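ATXN2-luciferase reporter cells (luciferase flanked by upstream and downstream ATXN2 gene portions) were treated 24 h at 37 °C with compounds at up to 57 uM. SteadyGlo luminescence gave expression; GF-AFC fluorescence gave viability.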
KB-V1 cytotox – kills drug-selected multidrug resistant KB-V1 cells; 400,000 tested, 3.4% active; Potency, µM (series often up to 46.1 µM), hits mostly cytotoxic; AID 1347076; KB-V1 MDR cells viability, CellTiter-Glo, 72 h; note: % is set by controls: 0 for no effect and ±100 for the full control effect; nearly all actives have a fitted effect of over 60% in size
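qHTS viability screen in drug-selected KB-V1 MDR cells: 72 h compound treatment at 37 degrees C, ATP luminescence end point.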
* marks the source's active call; other numbers are inactive results; i = inactive; ? = inconclusive; · = no result given; ! = not active in a repeat; [ ] = remark or other dose. Calls come from the whole dose curve; as a rule, active = well fitted curve in the direction sought with a large enough effect; inconclusive = small, poorly fitted or top-dose-only effect, or another doubt; inactive = no such curve, though single readings can be large; an effect the other way counts as inactive or inconclusive. Potency is the fitted concentration of half-maximal effect.

SMILES	HT1080-NT tox	HT1080 IDH1KD tx	KB-3-1 tox	ATXN viability	ATXN2 expr inh	KB-V1 cytotox
COc1ccc(-c2nc3c4ccccc4n(CC(=O)N4CCN(c5ccccc5OC)CC4)c(=O)n3n2)cc1	·	·	i	i	-7%	i
COc1ccccc1NS(=O)(=O)c1ccc(NN=C2CCCCC2)c([N+](=O)[O-])c1	-11%	-3%	i	i	-11%	16µM*
CCc1cc2c(=O)n(Cc3ccco3)c(SCc3c(C)noc3C)nc2s1	?	15µM*	5.8µM*	?	22%	2.9µM*
CCN(CC)S(=O)(=O)c1cc(NC(=O)CNc2cccc(S(=O)(=O)N3CCOCC3)c2)ccc1C	6.5µM*	18µM*	8.2µM*	i	2%	i
Cc1cccc(C(=O)N[C@H](C(=O)Nc2nc3ccccc3[nH]2)C(C)C)c1	5.8µM*	5.8µM*	5.2µM*	?	?	?
Cc1cc(Br)c(OCc2ccc(C(=O)N/N=C/c3ccc[nH]3)cc2)c(Br)c1	0.82µM*	1µM*	2.6µM*	?	-63%	?
CC(C)Oc1ccccc1C1CC(=O)Nc2cc3c(cc21)OCCO3 (stereo not given)	1µM*	0.71µM*	?	?	-10%	?
COc1ccc2sc(-c3ccc(SC)cc3)c(-c3ccc(O)cc3)c2c1	?	?	?	?	22µM*	?
COc1ccc(-c2ccc3[nH]c4c(c3c2)CCN2C(=O)[C@@H]([C@H](C)O)[C@@H](N(C)C(=O)Nc3ccc(F)cc3)C[C@@H]42)cc1	?	?	i	?	?	16µM*
O=C(CCCN1C(=O)/C(=C/c2cccc(Br)c2)SC1=S)N1CCOCC1	0%	4%	?	i	28%	?
Nc1cccc2[nH]cnc12	·	·	i	·	·	i
COc1ccc(N2CCN(c3ccc(NC(=O)C4CCCCC4)cc3C#N)CC2)cc1	12%	3%[9.24 µM]	i	?	-1%	i
CCCn1nnc(NC(=O)C(c2ccccc2)c2ccccc2)n1	2%	5%	i	i	-2%	18µM*
CCOC(=O)c1cccc(Nc2c3c(nc4ccccc24)CCC3)c1	·	·	i	?	?	?
O=S(=O)(CCN1CCN(C(c2ccccc2)c2ccccc2)CC1)C(F)(F)F	?	18µM*	i	i	?	i
O=C(NC(c1ccccc1)c1ccc2ccccc2n1)C1CCN(Cc2ccc(Oc3ccccc3)cc2)CC1 (stereo not given)	?	13µM*	i	?	-26%	i
O=C(Oc1cccc2cccnc12)c1cccc(N2C(=O)C3C4CCC(C4)C3C2=O)c1 (stereo not given)	?	?	i	·	-26%	i
COc1ccc(-c2ccc(C(=O)NCc3ccc(F)c(F)c3)c3occc23)c(C)c1	?	?	i	i	?	i
COc1ccccc1NC(=O)C1CCCCN1S(=O)(=O)c1ccc(F)cc1 (stereo not given)	-4%	1%	i	i	-9%	5.2µM*
O=C(Cn1ncc2c3ccccc3n(Cc3ccc(F)cc3)c2c1=O)NCc1ccccn1	·	·	i	i	-2%	i
CCC(C)c1ccc(S(=O)(=O)N2CCN(CC(O)CN3CCOCC3)CC2)cc1 (stereo not given)	4%	0%	i	i	5%	5.8µM*
COC(=O)c1sccc1-c1ccc(C(=O)Nc2cccnc2)o1	-1%	3%	i	i	41%	5.8µM*
O=C(CCS(=O)(=O)Cc1ccccc1)Nc1ncc([N+](=O)[O-])s1	-8%	18µM*	i	i	26%	i
CCc1ccc(NC(=O)C(C)n2nnc3sc(-c4ccccc4)cc3c2=O)cc1 (stereo not given)	·	·	i	i	2%	i
CC(C)(C)CC(=O)Nc1cc(S(=O)(=O)N2CCCCCC2)ccc1Cl	0%	-13%	i	i	-11%	18µM*
SMILES	HT1080-NT tox	HT1080 IDH1KD tx	KB-3-1 tox	ATXN viability	ATXN2 expr inh	KB-V1 cytotox
C=CCNC(=O)/C(=C/c1ccccc1OCC)NC(=O)c1ccccc1	4%	9%	i	i	5%	12µM*
O=C(c1oc2ccccc2c1N1CCCCC1)N1CCCCC1	-5%	-15%	i	i	-14%	15µM*
Cc1ccc(OCCCC(=O)Nc2sc3c(c2C(N)=O)CCC(C)C3)cc1 (stereo not given)	·	·	i	i	-11%	i
CC(=O)c1ccccc1-c1ccc2c(c1)CC(CNC(=O)Cc1c[nH]c3ccccc13)O2 (stereo not given)	·	·	·	i	·	·
CCN1CCN(C(=O)NC2CCCCC2)CC1	9%	7%	i	i	-27%	i
CCOC(=O)[C@]12CCC=C1N(Cc1cccc3ccccc13)C(=O)[C@H](CC(=O)NCCc1ccccc1OC)C2	-23%	-15%	?	?	-23%	15µM*
CC1=C(C(=O)Nc2cccc(C(F)(F)F)c2)C2(CCN(C(C)C)CC2)OC1=O	·	·	i	i	-21%	i
NC(=S)N/N=C/c1cccc(O)c1O	-17%	-21%	?	i	-6%	i
Nn1cc(-c2ccccc2)nc1SCC(=O)NCCc1ccccc1	-7%	-15%	i	i	-13%	23µM*
O=C(NN1CCOCC1)c1cc(-c2ccccc2)nc2ccccc12	-4%	12%	i	i	-2%	i
Cc1ccc2ccc(C(Nc3ccccc3)c3ccc(F)cc3)c(O)c2n1 (stereo not given)	?	?	i	·	·	?
CCN(CC)c1ccc(/C=C/c2ccnc3ccccc23)cc1	·	·	?	·	·	i
O=C(NCC(c1cccnc1)N1CCN(c2ccc(F)cc2)CC1)OCc1ccccc1 (stereo not given)	-7%	-5%	i	i	-19%	?
C[C@@H]1CN([C@H](C)CO)C(=O)c2c(c3ccccc3n2C)-c2ccccc2CO[C@H]1CN(C)C(=O)c1cc(Cl)cc(Cl)c1	-2%	-3%	i	i	-8%	i
COc1cccc(C(c2sc3nc(-c4ccco4)nn3c2O)N2CCC(O)CC2)c1 (stereo not given)	·	·	i	i	16%	i
CCOC(=O)[C@]12CCC=C1N(Cc1cccc3ccccc13)C(=O)[C@H](CC(=O)NCc1ccc(C)o1)C2	?	?	i	?	-26%	12µM*
Oc1ccc(Br)cc1-c1ccnn1-c1ccccc1	?	7.3µM*	?	i	?	?
